The results in this text go back to PubChem BioAssay.

Structures are written as SMILES.

Chain of Concanavalin-A (Canavalia ensiformis) (P02866 whole entry, looked up): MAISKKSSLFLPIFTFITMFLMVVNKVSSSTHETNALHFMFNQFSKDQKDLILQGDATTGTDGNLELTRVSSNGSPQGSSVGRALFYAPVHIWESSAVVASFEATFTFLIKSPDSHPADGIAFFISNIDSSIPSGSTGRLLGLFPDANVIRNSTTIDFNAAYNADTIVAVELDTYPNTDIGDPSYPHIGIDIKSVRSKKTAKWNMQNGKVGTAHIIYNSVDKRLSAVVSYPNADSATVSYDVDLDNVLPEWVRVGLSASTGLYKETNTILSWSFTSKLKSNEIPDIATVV

The assay has as its target Concanavalin-A (Canavalia ensiformis) (UniProt P02866). The assay can be described thus: ConA small-molecule binders, primary screen, artefact control for SMM control protein annotation, biochemical, small-molecule microarray, Alexa647 label, 635 nm (AID 1127).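 Note: z combines 667 nm emission intensity with signal-to-noise across three replicate slides.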 Particulars: ConA-A647 binding fluorescence, higher = more signal.
`COC(=O)[C@@H]1N=C(c2ccc(OCCCO)cc2)O[C@@H]1C` had a composite z-score of 0.0255.

For the compound `C=C[C@H]1C(C(=O)OCC)=CC[C@@H](c2ccccc2)N1S(=O)(=O)c1ccc(C)cc1`, the composite z-score stood at 0.789. `CC(c1ccccc1)C(O)C1C=CC2C(=O)N(C)C(=O)C2N1Nc1ccccc1` (stereo not given) gave a composite z-score of 1.21.

In turn, `NC(=O)NCC#Cc1ccc2c(c1)[C@]1(C(=O)N2)[C@H](c2ccccc2OCCO)N2[C@H](c3ccccc3)[C@H](c3ccccc3)OC(=O)[C@H]2[C@@H]1C(=O)NC[C@H](O)c1ccccc1` came in with a composite z-score of 0.68. With `CCCCC[C@H]1OC[C@@]23C=C(Br)[C@@H](CC12)[C@@]1(CO1)C3=O` (stereo not given in full) the figure was -0.308; with `CCC#CCN(Cc1ccccc1Br)[C@H](/C=C/C1CC1)[C@@H](O)Cc1ccccc1`, -0.138. For `COC(=O)C(CC#Cc1ccc2c(c1)[C@]1(C(=O)N2)[C@H](c2ccc(O)cc2)N2[C@H](c3ccccc3)[C@H](c3ccccc3)OC(=O)[C@H]2[C@@H]1C(=O)NC[C@H](O)c1ccccc1)C(=O)OC` the value was 0.517; for `CCCCC(O)C1C=CC2C(=O)N(C)C(=O)C2N1N(c1ccccc1)c1ccccc1` (stereo not given), 1.1; for `O=C1[C@H]2C=C(I)[C@H](C[C@@H]2OCCOCCO)[C@@]12CO2`, 0.2. Take `C=CC[C@]1(C(=O)N2CCCCC2)N=C(c2ccc(OCCCO)cc2)O[C@H]1c1ccccc1CN=[N+]=[N-]`: the composite z-score was 1.1. With `COC(=O)[C@@]1(Cc2ccc(OC)cc2)[C@H]2c3cc(C(=O)N4CCCC4)n(CCO)c3C[C@H]2CN1C(=O)c1ccccc1`, the composite z-score was determined as 0.716.

For the compound `C=CC[C@]1(C(=O)N2CCOCC2)COC(c2ccc(OCCCO)cc2)=N1`, the composite z-score turned out to be 1.16.

Compound `CN(C)C(=O)[C@]1(CCC(=O)OC(C)(C)C)N=C(c2ccc(OCCCO)cc2)O[C@@H]1c1ccccc1CN=[N+]=[N-]` gave a composite z-score of 1.12. For `CO[C@H]1O[C@H](CO)[C@@H](OC(=O)Nc2ccc3c(c2)OCO3)[C@H](OC(=O)Nc2ccc3c(c2)OCO3)[C@@H]1OC(=O)Nc1ccc2c(c1)OCO2`, the composite z-score was 0.954. For `C=C[C@@H](OC)[C@H](OC(=O)Nc1ccc(OC)cc1)c1ccc(O)c(F)c1` the value was -0.728. With `COC(=O)c1c(CC[C@@H](CO)NC(=O)N[C@@H](C)Cn2cc(-c3ccccn3)nn2)oc(C(C)=O)c1C(=O)OC` the figure was 0.743; with `CCCC[C@@H](O)C1=C(COC)C[C@H]2C(=O)N(Cc3ccccc3)C(=O)[C@H]2[C@H]1CO`, 0.455. With `CCCN1C(=O)[C@]2(Cc3ccccc31)N=C(c1ccc(OCCCO)cc1)O[C@@H]2c1ccccc1` the figure was 0.884; with `CCOC(=O)C[C@H]1[C@H](OC(=O)c2ccc(C(=O)c3ccccc3)cc2)[C@@H](NC(=O)C2CCCCC2)c2cc(OCCCO)ccc2N1C(=O)c1ccc2ccccc2n1`, 0.955; with `COc1cccc(C)c1NC(=O)O[C@H]1[C@H](OC(=O)Nc2ccc3c(c2)OCO3)[C@@H](OC(=O)Nc2ccc3c(c2)OCO3)[C@@H](OC)O[C@@H]1CO`, 0.66. Take `CC(C)(C)OC(=O)COc1cccc(C(=O)CCN2CCOCC2)c1`: the composite z-score is -0.244.

On to `CC(C)NC(=O)[C@@]1(C)c2ccccc2C(=O)N(Cc2ccc(OC(F)(F)F)cc2)[C@H]1c1ccc(CO)cc1`, for which the composite z-score was -0.04.

The compound `COc1cc2c(cc1O)C(c1cccs1)N(Cc1cc3c(cc1Br)OCO3)CC2` (stereo not given) showed a composite z-score of 1.12. As to `CCCCNC(=O)c1ccc(C#CC(C)(C)C)c(OC(C)=O)c1`, the composite z-score is 0.744. As to `CCCC1(C(=O)OC)C=C2C(=C(C)C(=O)C2C)CN1` (stereo not given), the composite z-score is -2.2. Compound `O=C(C1N=C(c2ccc(OCCCO)cc2)N(c2ccccc2)O1)N1CCCCC1` (stereo not given) registered a composite z-score of 1.2. With `CCCCN1CC=CC23O[C@@H]4/C=C\CCC(C)OC(=O)C4[C@H]2C(=O)N(CCCO)[C@@H]3C1=O` (stereo not given in full) the figure was 0.12; with `Cc1ccc(S[C@]2(C(=O)NCC(F)(F)F)CC(=O)N(Cc3cc(C(F)(F)F)cc(C(F)(F)F)c3)[C@@H]2c2ccc(CO)cc2)cc1`, -0.183.

In the case of `COC(=O)[C@@]1(Cc2ccc(F)cc2)[C@H]2c3cc(C(=O)N(C)C)n(CCc4ccc(OC)c(Br)c4)c3C[C@H]2CN1C(=O)c1ccccc1`, the composite z-score came out at 0.793. Regarding `O=C(NCCN1CCOCC1)[C@@H]1c2ccccc2C(=O)N(Cc2ccccc2Cl)[C@H]1c1ccc(CO)cc1`, the composite z-score is -1.19. Take `CCCCCN1CC=CC23O[C@@H]4/C=C\CCCOC(=O)C4[C@H]2C(=O)N(C(C)CO)[C@@H]3C1=O` (stereo not given in full): the composite z-score is -0.734. Consider `COc1ccc(CCNC(=O)[C@@H]2c3ccccc3C(=O)N(C3CCCCC3)[C@H]2c2ccc(CO)cc2)cc1`, for which the composite z-score came to 0.802. `C=CCNC(=O)[C@H]1[C@@H]2C(=O)O[C@@H](c3ccccc3)[C@@H](c3ccccc3)N2[C@@H](c2ccccc2OCCO)[C@]12C(=O)N(C(=O)OCCOC)c1ccc(C#CC3(O)CCCCCC3)cc12` had a composite z-score of 0.815. For `C#Cc1cc2ccccc2oc1=O` the value was -0.486; for `CCCC=C(CCC)[C@@H](NS(=O)(=O)CC12CCC(CC1=O)C2(C)C)c1ccc(C(=O)OC)cc1` (stereo not given in full), 0.438.
